Measured values as given in PubChem BioAssay AID756 (University of Pittsburgh Molecular Library Screening Center, 2007).
The other results are listed elsewhere or left out. Unmarked numbers belong to inactive results.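 Rule for the calls: active = both duplicate runs show 50% or greater inhibition; inconclusive = only one duplicate run shows over 50% inhibition; inactive = both runs show under 50% inhibition.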

Assay: false signal in post-reaction Plk1 detection – biochemical, TR-FRET, compound added post-reaction, artefact control for Plk1 kinase inhibitor project (AID 756);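 note: 0% = DMSO max control and 100% = H-89 min control inhibited reaction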
Conditions: Plk1 TR-FRET assay interference, at 10 µM, hits give high values

SMILES | inhibition (interference) [%]
C[N+]1(CCNC(=O)/C=N/O)CCCCC1 | -46.6
CC1CN(c2cc(=O)n(Cc3ccc(F)cc3)c(=O)[nH]2)CC(C)O1 (stereo unspecified) | -49.5
COc1ccc(-c2nc(CS(=O)CC(=O)NCc3cccnc3)c(C)o2)cc1OC (stereo unspecified) | -52.6
Cc1ccnc(N2C(=O)c3ccccc3C2Nc2ccc3c(c2)OCCO3)c1 (stereo unspecified) | -50.1
CC1CSc2nnc(CCc3ccccc3)n21 (stereo unspecified) | -58.9
O=C(Nc1cccc(F)c1)c1ccc(S(=O)(=O)N2CCCC2)cc1 | -44.8
